Sampled rows, rich in hits. Any-hit rate of the full collection: about 3.6%.
mHTT-CaM PPI inh: inhibitors of human mutant huntingtin-calmodulin interaction; P42858; AlphaScreen His-mHTT/GST-CaM binding, luminescence; inhibition, % at 15 µM; actives 3.6% (n = 190,000); AID 1671202;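 note: 0% = both proteins with DMSO and 100% = one protein alone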
Pf apPOL block: Pf-apPOL DNA polymerase inhibition; Recombinant Pf-apPOL, molecular beacon fluorescence, 1.5 h; inhibition, % at 10 µM; actives 0.25% (n = 210,000)
Starred values were filed as active, the others as inactive; / = no result given; ! = a repeat was not active. Cut-off read from the data, not from the text of the source: active = inhibition above about 50%; inactive = the rest.

SMILES	mHTT-CaM PPI inh	Pf apPOL block
CNc1oc(-c2ccc(Cl)cc2Cl)nc1S(=O)(=O)c1ccccc1	0.0	4.0
Cc1cccc(-n2ccnc2SCC(=O)Nc2cccc(C(F)(F)F)c2)c1C	17.0	-7.5
O=C(CCOc1ccccc1)N(CCN1CCOCC1)c1nc2c(Cl)cccc2s1	87.1*	-8.2
CCCCC[C@@H](C)N1C[C@@H](COCc2ccccc2)Oc2cc(N3CC[C@@H](O)C3)ccc2S1(=O)=O	99.2*	-2.1
CC(C)NC(=O)c1ccc(OCC2CCN(C(=O)c3cccs3)CC2)cc1	-0.8	-3.4
COCCCNC(=O)C1CCN(Cc2cc3ccccc3n2Cc2ccccc2)CC1	93.0*	2.7
O=[N+]([O-])c1ccc2c(c1)C1C=CCC1C(c1ccc(F)cc1)N2 (configuration not stated)	14.4	-2.8
Cc1ccccc1C(=O)Nc1nnc(C2CC(=O)N(c3ccc(S(C)(=O)=O)cc3)C2)o1 (configuration not stated)	46.4	-0.8
CC1=C(C(=O)Nc2ccc(C)cn2)C(c2ccccc2)C2=C(CCCC2=O)N1 (configuration not stated)	2.0	50.8*
Oc1ccccc1C=NNc1nc2c(Cl)cc(Cl)cc2s1	/	0.5
CC(=O)N1CCN(CC(=O)N2N=C(c3ccccc3)CC2c2ccc(F)cc2)CC1 (configuration not stated)	29.7	-2.0
COc1cc2c(cc1OC)C(C(=O)Nc1ccc(F)cc1)C1c3ccccc3CCN1C2=O (configuration not stated)	9.0	-0.4
Cc1ccc(-c2nc(C3CC(=O)N(c4ccccc4)C3)no2)cc1 (configuration not stated)	-4.9	1.3
COc1cccc(/C=C2\C(=O)NN(c3ccc(C)c(Cl)c3)C2=O)c1OCC#N	28.0	-4.0
O=C(Nc1ccccc1[N+](=O)[O-])c1ccc(Cl)c(S(=O)(=O)NC2CCCC2)c1	28.3	-6.6
CCCCC[C@@H](C)N1C[C@H](COCc2ccccc2)Oc2cc(N3CC[C@H](N(C)C)C3)ccc2S1(=O)=O	100.1*	-18.8
O=C(c1cccs1)N1CCCC(c2ccnc(Nc3ccccc3)n2)C1 (configuration not stated)	61.3*	0.2
N#CC1=C(N)OC(c2ccccc2)=C(n2cncn2)C1c1ccc(Br)cc1 (configuration not stated)	57.0*	8.9
O=C(NCc1ccc(Cl)cc1)c1ccc(N2CCNC(c3ccccc3)C2)nc1 (configuration not stated)	16.2	4.9
COc1cc(-c2noc(C)c2C#Cc2ccc(N)cc2)cc(OC)c1OC	13.2	-4.4
Cc1onc(-c2ccccc2Cl)c1C(=O)N1CCOCC1	-3.8	-8.7
Nc1nonc1C(=O)NCc1ccc2c(c1)OCO2	-2.0	-1.4
NC(=O)c1cc2cc(Br)ccc2oc1=Nc1ccc(Br)cc1	6.0	1.0
COc1cccc(NC(c2ccccn2)c2ccc3cccnc3c2O)c1 (configuration not stated)	99.0*	-6.1
O=C(CSc1cn(Cc2ccccc2Cl)c2ccccc12)Nc1ccc2c(c1)OCO2	34.0	-7.2
SMILES	mHTT-CaM PPI inh	Pf apPOL block
O=C(CCn1c(=O)oc2ccccc21)NCCC(c1ccccc1)c1ccccc1	-8.4	-4.0
COc1ccc(C2CC(=O)Oc3c(C(CCN4CCCC(C)C4)c4cc(OC)c(OC)c(OC)c4)c(OC)cc(OC)c32)cc1 (configuration not stated)	61.0*	-6.3
CC(C)C(=O)N(C)CC(=O)N1N=C(c2ccccc2F)CC1c1ccc(F)cc1 (configuration not stated)	14.3	-1.8
CCN1C(=O)C2(SCCN2C(=O)c2cccc(F)c2)c2cc(F)ccc21 (configuration not stated)	56.4*	8.2
COc1ccc(CCNC(=O)C(=O)Nc2ccc(OC)cc2)cc1	1.0	4.1
O=C(Nc1ccccc1)C1CCc2sc(C(=O)N3CCCC3)cc2C1 (configuration not stated)	2.2	0.8
Cc1nc2ccc3nc(NC(=O)c4ccccc4Cl)sc3c2s1	72.0*!	-7.4
COc1cc(NCc2cc(OC)c(O)c([N+](=O)[O-])c2)cc(OC)c1	64.7*	2.7
O=C(CN1CCN(C2c3ccccc3-c3ccccc32)CC1)Nc1ccc2c(c1)OCCO2	58.0*	-0.7
CCOc1cc(/C=C(\C#N)c2nc3ccccc3s2)ccc1O	56.0*	-4.6
Cc1nc(C)c(C(=O)Nc2ccc(F)c(C)c2)s1	-0.4	-4.8
Cc1ccc(C)c(S(=O)(=O)N=C2C=CC(=O)c3ccccc32)c1	96.0*	-2.7
O=c1sn(-c2ccc([N+](=O)[O-])cc2Cl)c(=O)n1C1Cc2ccccc2C1	/	49.8
CC1Cc2ccccc2N1C(=O)c1ccc(N2CCCCC2)c([N+](=O)[O-])c1 (configuration not stated)	63.0*	1.4
COc1cc(NC(=O)c2cc3ncc(Br)cn3n2)cc(OC)c1OC	8.0	1.2
CN(C)C(=O)c1cccc(N2CCNC(c3ccccc3)C2)n1 (configuration not stated)	-1.0	-9.8
COc1ccc(-c2[nH]ncc2Oc2ccc(Cl)cc2)c(O)c1	65.9*	-3.5
O=C(c1cccs1)N1CCCC(c2ccnc(-c3ccccc3)n2)C1 (configuration not stated)	95.3*	-6.5
Cc1ncc2c(c1O)COC(C(C)C)OC2 (configuration not stated)	/	3.0
Cc1ccccc1NC(=O)CCC(=O)N1CCCn2nc(-c3cccn3C)cc21	31.1	-1.5
Cc1ccc(NC(=O)C2CC(=O)N(Cc3cccc(Br)c3)C2)cc1C (configuration not stated)	-6.0	5.0
CCCOc1ccc(N2C(=O)CC(NCc3ccc4c(c3)OCO4)C2=O)cc1 (configuration not stated)	9.6	0.4
COc1ccc(CN2CC[C@H]3C=CC[C@@H](C(=O)Nc4ccc(Cl)c(C(F)(F)F)c4)[C@H]3C2=O)cc1OC	56.4*	-7.1
NNc1ccc2c(Cl)cc(Cl)c(O)c2n1	99.6*	-5.4
COc1ccc(OC)c(C2c3c(oc4ccccc4c3=O)C(=O)N2C)c1 (configuration not stated)	-1.3	-10.4
SMILES	mHTT-CaM PPI inh	Pf apPOL block
CC1CCCCN1c1nc(-c2ccccc2O)nc2ccccc12 (configuration not stated)	-7.7	3.2
CC(=O)Nc1ccc(-c2nc(Cn3cccn3)c(C)o2)cc1	3.1	1.1
Cc1ccc(Cl)cc1NC(=O)c1coc(NC(=O)c2ccccc2)n1	-3.5	-0.2
CCCCC(C)C(=O)Nc1nc2c(s1)CN(S(=O)(=O)c1ccc(C)cc1)CC2 (configuration not stated)	13.3	-7.4
CC1CCCN(C(=O)c2cc(C(C)C)n3nccc3n2)C1 (configuration not stated)	-7.2	0.8
Cc1cc(Br)cc2c1NC(=O)C2(O)N1CCOCC1 (configuration not stated)	-5.0	-2.2
O=C(Nc1ccccc1)N1CCc2[nH]cnc2C1c1ccccn1 (configuration not stated)	50.8*	-2.6
Cc1cc2[nH]c(C(=O)Nc3c(F)cccc3F)c(CN3CCCC3)c2s1	56.0*	2.7
CSc1nnc2c(n1)OC(c1ccc(C(=O)O)cc1)Nc1ccc(Br)cc1-2 (configuration not stated)	4.0	-12.2
Cc1cc2c(cc1C)NC(c1cc(F)ccc1F)C1=C(CC(C)(C)CC1=O)N2 (configuration not stated)	20.0	-62.0
O=C(COc1cccc(Cl)c1)NCc1ccco1	-3.9	-19.5
CCc1ccc(CNC(=O)CCC(=O)N2CC3CCCN3c3ccccc32)cc1 (configuration not stated)	55.4*	-2.5
O=C(CN1C(=O)/C(=C/c2ccc(C(F)(F)F)cc2)Sc2ccccc21)N1CCCC1	14.0	4.2

Screening results (PubChem BioAssay)
